Assay results taken from PubChem BioAssay AID1159580 (chemical genetic matrix, 2015).
Where “and” joins values, the source holds several entries; their conditions need not be identical. Equal values may be shown once. The whole screen tested about 5,500 compounds, of which about 2,000 (36%) were called active. Inconclusive results (about 18%) are left out. Cut-off read from the data, not from the text of the source: active = normalized growth mostly below about 0.91 (no sharp cut-off); inconclusive = no clear call, values can overlap the other calls; inactive = mostly above about 0.92. The list shows a part of the results.

Test: chemical genetic growth profiling, strain panel (AID 1159580);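 note: tested at 20 µM; growth read once vehicle control cultures reached saturation at 30 °C; 1 = growth at the plate median or of vehicle wells; lower values mean less growth of the strain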
Conditions: S. cerevisiae deletion strains, growth OD

Measured: normalized growth

COc1ccc2cc3[n+](cc2c1OC)CCc1cc2c(cc1-3)OCO2
active: locus YAL013W, strain DEP1, active compounds read low 0.509 | locus YBR229C, strain ROT2, active compounds read low 0.762 | locus YCL029C, strain bik1, active compounds read low 0.379 | locus YDL035C, strain GPR1, active compounds read low 0.278 | locus YDL074C, strain BRE1, active compounds read low 0.352 | locus YDL101C, strain DUN1, active compounds read low 0.569 | locus YDL134C, strain PPH21, active compounds read low 0.398 | locus YDL192W, strain arf1, active compounds read low 0.436 | locus YDR101C, strain arx1, active compounds read low 0.278 | locus YDR150W, strain NUM1, active compounds read low 0.681 | locus YDR162C, strain NBP2, active compounds read low 0.533 | locus YDR318W, strain mcm21, active compounds read low 0.461 | locus YDR388W, active compounds read low 0.365 | locus YDR502C, strain sam2, active compounds read low 0.345 | locus YEL061C, strain CIN8, active compounds read low 0.567 | locus YER110C, active compounds read low 0.452 | locus YER167W, strain BCK2, active compounds read low 0.467 | locus YGL078C, strain dbp3, active compounds read low 0.854 | locus YGL086W, strain mad1, active compounds read low 0.394 | locus YGL248W, strain PDE1, active compounds read low 0.3 | locus YGR078C, strain PAC10, active compounds read low 0.481 | locus YGR135W, strain pre9, active compounds read low 0.318 | locus YGR229C, strain SMI1, active compounds read low 0.454 | locus YGR252W, strain gcn5, active compounds read low 0.604 | locus YHR030C, strain SLT2, active compounds read low 0.664 and 0.844 | locus YHR079C, strain IRE1 (second series), active compounds read low 0.439 | locus YHR079C, strain IRE1, active compounds read low 0.783 | locus YHR094C, strain hxt1, active compounds read low 0.689 | locus YHR129C, strain ARP1, active compounds read low 0.699 | locus YHR200W, strain rpn10, active compounds read low 0.518 | locus YIL066C, strain RNR3, active compounds read low 0.373 | locus YIL073C, strain SPO22, active compounds read low 0.209 | locus YIR030C, strain dcg1, active compounds read low 0.521 | locus YJL095W, strain BCK1, active compounds read low 0.417 and 0.79 | locus YJL134W, strain LCB3, active compounds read low 0.874 | locus YJL168C, strain set2, active compounds read low 0.826 | locus YJL187C, strain SWE1 (second series), active compounds read low 0.291 | locus YJR043C, strain POL32, active compounds read low 0.482 | locus YJR066W, strain TOR1, active compounds read low 0.765
inactive: locus YAL021C, strain ccr4, active compounds read low 0.997 | locus YAL026C, strain drs2, active compounds read low 0.99 | locus YAL030W, strain snc1, active compounds read low 0.996 | locus YBL061C, strain skt5, active compounds read low 0.986 | locus YBR009C, strain hhf1, active compounds read low 1 | locus YBR021W, strain FUR4, active compounds read low 0.847 | locus YBR023C, strain chs3, active compounds read low 0.982 | locus YBR171W, strain sec66, active compounds read low 0.983 | locus YBR231C, strain swc5, active compounds read low 0.985 | locus YBR279W, strain paf1, active compounds read low 0.987 | locus YCL011C, strain gbp2, active compounds read low 0.998 | locus YCL016C, strain dcc1, active compounds read low 0.982 | locus YCL061C, strain MRC1, active compounds read low 1.01 | locus YCL069W, strain vba3, active compounds read low 0.999 | locus YCR088W, strain abp1, active compounds read low 0.98 | locus YDL005C, strain med2, active compounds read low 0.984 | locus YDL040C, strain nat1, active compounds read low 0.986 | locus YDL185W, strain tfp1, active compounds read low 1 | locus YDR001C, strain nth1, active compounds read low 0.981 | locus YDR069C, strain doa4, active compounds read low 1 | locus YDR137W, strain rgp1, active compounds read low 0.979 | locus YDR159W, strain sac3, active compounds read low 1.02 | locus YDR195W, strain ref2 0.977 | locus YDR297W, strain sur2, active compounds read low 0.99 | locus YDR334W, strain swr1, active compounds read low 0.973 | locus YDR335W, strain msn5, active compounds read low 0.967 | locus YDR392W, strain spt3, active compounds read low 0.984 | locus YEL003W, strain gim4, active compounds read low 0.99 | locus YEL037C, strain rad23, active compounds read low 0.981 | locus YEL061C, strain CIN8 (second series), active compounds read low 0.993 | locus YER015W, strain faa2, active compounds read low 0.991 | locus YER016W, strain bim1, active compounds read low 0.981 | locus YER111C, strain swi4, active compounds read low 1 | locus YER155C, strain BEM2 (second series), active compounds read low 0.968 | locus YER155C, strain BEM2, active compounds read low 0.957 | locus YFR010W, strain ubp6, active compounds read low 0.992 | locus YGL167C, strain pmr1, active compounds read low 0.983 | locus YGL173C, strain kem1, active compounds read low 0.989 | locus YGL227W, strain vid30, active compounds read low 0.989 | locus YGL240W, strain doc1, active compounds read low 0.996 | locus YGL253W, strain hxk2, active compounds read low 0.988 | locus YHR013C, strain ard1, active compounds read low 0.943 | locus YHR027C, strain rpn1, active compounds read low 0.998 | locus YHR142W, strain chs7, active compounds read low 0.995 | locus YIL125W, strain kgd1, active compounds read low 0.966 | locus YJL092W, strain hpr5, active compounds read low 0.982 | locus YJL095W, strain BCK1 (second series), active compounds read low 1.01 | locus YJL115W, strain asf1, active compounds read low 0.986 | locus YJL129C, strain trk1, active compounds read low 0.993 | locus YJL154C, strain vps35, active compounds read low 0.974 | locus YJL164C, strain tpk1, active compounds read low 0.99 | locus YJL166W, strain qcr8, active compounds read low 1.01 | locus YJL187C, strain SWE1, active compounds read low 0.989
